In PubChem BioAssay (NCATS) one finds Potency data, which are given here for 40 compounds.

Records with an inconclusive call do not appear. A call without a number means that no potency is given here. Active and inactive are the calls of the source. The call rests on the fitted dose curve; in most records, active means well fitted inhibition curve with a large enough effect; inconclusive means small, poorly fitted or top-dose-only effect; inactive means flat fitted curve, though single readings scatter.
Potency means the concentration at half of the fitted maximal effect.

In this assay the target is Dual specificity protein kinase CLK4 (Homo sapiens) (UniProt Q9HAZ1). As to the kind of experiment: qHTS Assay for Inhibitors of CDC-like Kinase 4 (ADP-FP Assay) (AID 1795). Further: nearly all actives have a fitted effect of over 60% in size. The conditions noted are these: Transcreener ADP fluorescence polarization; series mostly up to 50 µM. In a few lines: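 Recombinant human Clk4 (6.25 nM) phosphorylated RS repeat peptide (100 uM) with 1 uM ATP in Tris pH 7.5/MgCl2/EGTA/DTT/Triton buffer for one hour. ADP was quantified by Transcreener competitive fluorescence polarization against an ADP calibration curve.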
Sequence of Dual specificity protein kinase CLK4 (Homo sapiens) (Q9HAZ1 whole entry, looked up): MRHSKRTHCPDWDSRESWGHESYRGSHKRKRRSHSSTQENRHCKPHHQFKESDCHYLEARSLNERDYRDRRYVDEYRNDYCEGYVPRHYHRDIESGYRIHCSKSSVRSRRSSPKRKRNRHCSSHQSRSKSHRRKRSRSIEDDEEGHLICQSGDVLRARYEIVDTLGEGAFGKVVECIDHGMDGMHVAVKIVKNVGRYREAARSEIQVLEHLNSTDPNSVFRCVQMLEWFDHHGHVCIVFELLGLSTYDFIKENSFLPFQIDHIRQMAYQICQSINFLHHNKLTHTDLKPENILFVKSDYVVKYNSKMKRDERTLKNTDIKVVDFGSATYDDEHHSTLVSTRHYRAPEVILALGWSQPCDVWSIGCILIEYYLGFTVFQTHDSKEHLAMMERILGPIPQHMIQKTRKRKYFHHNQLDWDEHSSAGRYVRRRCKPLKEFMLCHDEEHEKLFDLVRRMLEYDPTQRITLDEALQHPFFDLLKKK
Take `Cc1nc2cnc(N3CCOCC3)nc2n(C[C@H]2CCCO2)c1=O`: the Potency entry is “inactive”.
As to `CN(C)Cc1ccccc1-c1nc(NCc2cccs2)c2ccccc2n1`, the Potency result is “inactive”.
In the case of `CN(C)c1ncc2nc(-c3ccccc3)c(=O)n(-c3ccccc3)c2n1`, the Potency result was “inactive”.
In the case of `N#Cc1cccc(-c2nc3cnc(N4CCOCC4)nc3n(C[C@H]3CCCO3)c2=O)c1` it was “inactive”; in that of `COc1ccc(-c2nc3cnc(Nc4cccc(OC)c4)nc3n(C3CC3)c2=O)cc1`, “inactive”; in that of `CN(C)c1ncc2nc(-c3cn(C)c4ccccc34)c(=O)n(C[C@H]3CCCO3)c2n1`, “inactive”.
Consider `CN(C)c1ncc2nc(-c3ccc(F)cc3)c(=O)n(C[C@H]3CCCO3)c2n1`, for which the Potency entry is “inactive”.
As for `CN(C)c1ccc(-c2cc(Nc3ccc(F)cc3)ncn2)cc1`, the Potency entry was “inactive”.
`COc1ncc2nc(C)c(=O)n(C3CC3)c2n1`: the Potency result is “inactive”.
In the case of `CN(C)Cc1ccccc1-c1cc(N(C)Cc2ccco2)ncn1` it was “inactive”; in that of `CN(Cc1ccco1)c1ncncc1-c1ccccc1Cl`, “inactive”; in that of `CN1CCN(c2ncc3ncc(=O)n(C[C@H]4CCCO4)c3n2)CC1`, “inactive”.
In the case of `CN1CCN(c2ncc3nc(-c4cc(F)cc(F)c4)c(=O)n(C4CC4)c3n2)CC1` it was “inactive”; in that of `COCCn1c(=O)c(C)nc2cnc(Oc3ccc(OC)cc3)nc21`, “inactive”; in that of `CN(Cc1ccco1)c1ncncc1-c1ccoc1`, “inactive”.
With `CCNc1ncc2nc(-c3cn(C)c4ccccc34)c(=O)n(Cc3cccc(OC)c3)c2n1`, the Potency result was “inactive”.
As to `c1ccc(Nc2cc(-c3ccoc3)ncn2)cc1`, the Potency result is “inactive”.
Regarding `Cn1c(=O)c(-c2cccs2)nc2cnc(OCc3ccccc3)nc21`, the Potency entry is “inactive”.
Turning to `FC(F)(F)c1ccccc1-c1cc(NCc2ccccc2)ncn1`, the Potency result was “inactive”.
In the case of `Cc1nc2cnc(N(C)C)nc2n(C[C@H]2CCCO2)c1=O`, the Potency entry was “inactive”.
With `O=c1c(CCc2ccccc2)nc2cnc(N3CCOCC3)nc2n1Cc1cccs1`, the Potency entry is “inactive”.
`Cn1c(=O)c(-c2cc(F)cc(F)c2)nc2cnc(N3CCOCC3)nc21`: the Potency result was “inactive”.
Consider `O=c1cnc2cnc(N3CCOCC3)nc2n1CCc1ccccc1`, for which the Potency is 8.91 µM (active).
Take `Cc1ccccc1-c1cc(N(C)C)ncn1`: the Potency result was “inactive”.
Turning to `CCNc1ncc2ncc(=O)n(C3CC3)c2n1`, the Potency is 12.6 µM (active).
In the case of `COCCn1c(=O)c(-c2cc(F)cc(F)c2)nc2cnc(N3CCOCC3)nc21` it was “inactive”.
As to `O=c1c(-c2ccc(F)cc2)nc2cnc(N3CCNCC3)nc2n1Cc1ccc(F)cc1`, the Potency entry was “inactive”.
Turning to `COc1ncc2nc(-c3ccc(F)cc3)c(=O)n(C3CC3)c2n1`, the Potency entry was “inactive”.
Take `COc1ccc(-n2c(=O)c(-c3cccs3)nc3cnc(N(C)C)nc32)cc1`: the Potency result was “inactive”.
In the case of `Fc1ccc(Nc2ncncc2-c2ccccc2C(F)(F)F)cc1` it was “inactive”; in that of `CN(C)c1ncnc2ccc(-c3cccnc3)cc12`, 12.6 µM (active).
With `Cc1noc(C)c1-c1ccc2ncnc(N(C)C)c2c1`, the Potency is 2 µM (active).
As for `Cn1c(=O)c(-c2ccc(Cl)cc2)nc2cnc(Nc3ccccc3)nc21`, the Potency entry is “inactive”.
In the case of `CN1CCN(c2ncc3nc(-c4ccc(Cl)cc4)c(=O)n(Cc4cccs4)c3n2)CC1` it was “inactive”; in that of `CN1CCN(c2cc(-c3ccoc3)ncn2)CC1`, “inactive”.
As to `COCCNc1nc(-c2ccccc2OC)nc2ccccc12`, the Potency result was “inactive”.
In the case of `CN(Cc1ccco1)c1ncncc1-c1cccc(C#N)c1`, the Potency result is “inactive”.
Under `Cc1nc2cnc(N3CCN(C)CC3)nc2n(CCC#N)c1=O` stands “inactive”; under `COc1ccc(Oc2ncc3nc(C)c(=O)n(Cc4cccc(OC)c4)c3n2)cc1`, “inactive”.
Under `COCCn1c(=O)c(-c2ccc(Cl)cc2)nc2cnc(Oc3cccc(Cl)c3)nc21` stands “inactive”.
